A selection: hits, their analogues and other compounds. The true share with any hit is near 1.5%.
TDP1 block: blocks human tyrosyl-DNA phosphodiesterase 1. AID 485290. actives 0.28% (n = 350,000). Potency, µM (titrated, usually from 130 µM), for inactives: at the highest dose activity change, negative = inhibition, hits mostly inhibitors. Q9NUW8. recombinant TDP1, AlphaScreen DNA substrate cleavage; also: potency is read from the fitted curve at half-maximal effect; nearly all actives have a fitted effect of over 40% in size
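Enzyme-compound mixtures sat 15 min at room temperature, followed by a 5 min reaction with 15 nM final substrate and 10 min with AlphaScreen beads. Recombinant human Tdp1 was used at 1 nM final.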
PI5P4K alpha inh: inhibitors of human PI5P4K alpha; actives 1.2% (n = 330,000); P48426; max response, %; PI5P4Kalpha enzyme, ADP-Glo luminescence, 60 min; active compounds read low; AID 652105; active = max response of -50% or lower; inconclusive = between -30% and -50%; inactive = -30% or higher; also: value at the top dose of about 77 µM
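Controls without substrate or without enzyme flank wells where PI5P4Kalpha converts substrate using 5 microM ATP (final). Incubation lasts 60 minutes at room temperature; ADP formed is read by ADP-Glo luminescence.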
WRN helicase inh: WRN helicase (human) inhibition | Q14191 | WRN helicase unwinding, fluorescent forked duplex, kinetic | Potency, µM (doses to about 114 µM), without a hit: at the highest dose activity change, negative = inhibition, most hits filed as inhibitors | actives 0.46% (n = 360,000) | AID 651768; also: potency is read from the fitted curve at half-maximal effect; nearly all actives have a fitted effect of over 55% in size
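Kinetic fluorescence helicase assay: unwinding of a quenched forked DNA duplex (100 nM final) with 2 mM ATP final raises red fluorescence (525/598 nm). Compounds sat 15 min at room temperature with 20 nM WRN beforehand.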
FEN1 inhibitor: inhibitors of human flap endonuclease 1; P39748; Recombinant FEN1 flap cleavage, fluorescence, 15 min; Potency, µM (titrated, usually from 114 µM), inactives show top-dose activity change, negative = inhibition, most hits filed as inhibitors; actives 0.35% (n = 390,000); also: potency is read from the fitted curve at half-maximal effect; nearly all actives have a fitted effect of over 65% in size
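With each library titrated from low to high concentration, compounds met 10 nM FEN1 for 15 min at room temperature before 50 nM substrate was added; readings at 0 and 15 min fed four-parameter Hill curve fits.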
Tb PFK inh: T. brucei PFK enzyme inhibition. O15648. T. brucei PFK, ADP-Glo luminescence. Potency, µM (doses to about 57.5 µM), inactives show at the highest dose activity, negative = inhibition, hits mostly inhibitors. actives 0.17% (n = 330,000). AID 485367;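 also: potency is read from the fitted curve at half-maximal effect; 0% = uninhibited 1x PFK enzyme wells and -100% = no-enzyme wells; nearly all actives have a fitted effect of over 60% in size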
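Luminescent ADP detection (ADP-Glo, two-step: ATP depletion then ADP-to-ATP conversion for luciferase) reported PFK activity after 45 min room-temperature reaction of 1.25 nM enzyme with 0.5 mM F6P and 0.1 mM ATP at pH 8.0.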
Tb PGK inh: blocks T. brucei phosphoglycerate kinase; P07378; Potency, µM (doses to about 57.5 µM), inactives show at the highest dose activity change, negative = inhibition, hits mostly inhibitors; AID 602233; PGK/GAPDH coupled, Kinase-Glo luminescence, 60 min; actives 0.043% (n = 380,000); also: potency is read from the fitted curve at half-maximal effect; nearly all actives have a fitted effect of over 60% in size
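Recombinant glycosomal PGK reaction used 1,3-bisphosphoglycerate generated in-well by GAPDH (100nM final) in 100mM TEA pH 7.6, 5mM MgCl2, 0.01% Tween-20. After 60 minutes at room temperature, ATP was read by Kinase-Glo Plus luminescence end-point.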
The depositor's hits bear a star; i = inactive; ? = inconclusive; / = not tested or not shown; ! = not active in a repeat; [ ] = another dose, or the depositor's remark. Unless noted, calls follow the shape of the dose curve; as a rule, active = well fitted curve in the direction sought with a large enough effect; inconclusive = small, poorly fitted or top-dose-only effect, or another doubt; inactive = no such curve, though single readings can be large; an effect the other way counts as inactive or inconclusive. Unless noted, % is scaled to controls: 0 for no effect and ±100 for the full control effect.

SMILES | TDP1 block | PI5P4K alpha inh | WRN helicase inh | FEN1 inhibitor | Tb PFK inh | Tb PGK inh
CN(C)c1ccc(/C=C/C=C2/C(=O)NC(=O)N(c3ccccc3)C2=O)cc1 | 3% | -78* | 18µM* | ? | ? | ?
CC(=O)CC(c1ccc(O)cc1)c1c(O)c2ccccc2oc1=O (centres undefined) | 4% | / | / | / | / | /
COC(C)(C)CCCC(C)C/C=C/C(C)=C/C(=O)OC(C)C (centres undefined) | 16µM*! | 18 | 6% | 4% | -1% | -5%
CCCCC/C=C\C/C=C\C/C=C\C/C=C\CCCC(=O)NCCCC(=O)O | -4% | / | / | / | / | /
Cc1c(C(=O)c2cccc3ccccc23)c2cccc3c2n1[C@@H](CN1CCOCC1)CO3 | 9% | / | / | / | / | /
NCC(CC(=O)O)c1ccc(Cl)s1 (centres undefined) | 5% | / | / | / | / | /
N#CC1=C(N)Oc2n[nH]c(-c3cccs3)c2C1c1ccsc1 (centres undefined) | 5% | -56* | ? | 9% | -4% | -7%
Cc1ccc(-n2sc3ccccc3c2=O)cc1 | 7% | -104* | ? | -18% | 9.5µM* | 3%
CC1(C)N(O)C(c2ccc(C(=O)O)cc2)=[N+]([O-])C1(C)C | 10%[56.1 µM] | / | / | / | / | /
O=C(NCc1ccccc1)c1cccn(Cc2cccc(Cl)c2)c1=O | / | 9 | -3% | 0% | 0% | -4%
[CH3][Hg][Cl] | 9% | / | / | / | / | /
CCOC(=O)c1ccc(N=Cc2c(O)n(-c3ccccc3F)c(=S)[nH]c2=O)cc1 | 1% | -27 | 79µM* | ? | 0% | -9%
O=C(CN1CC(c2ccccc2)CC1=O)Nc1ccc(F)cc1 (centres undefined) | 0% | -1 | 0% | -6% | 3% | i
O=[N+]([O-])c1cc(C(F)(F)F)c(Cl)c([N+](=O)[O-])c1Nc1ncc(C(F)(F)F)cc1Cl | / | / | / | -13% | / | /
Oc1c(Br)c(Br)c(Br)c(Br)c1Br | 4% | -60* | -29% | 50µM* | -24% | ?
COc1ccc(N=Cc2c(O)n(-c3ccc(C)cc3)c(=O)[nH]c2=O)cc1 | -2% | 0 | 0% | 10% | 1% | i
O=C(N/N=C/c1c(O)n(C2CC2)c(=S)[nH]c1=O)c1ccccc1O | 8% | -58* | -21% | -9% | 0% | -3%
Oc1c(Br)cc(Br)cc1Br | 3% | 0 | -8% | -5% | -2% | -11%
O=C1NC(=S)NC(=O)C1=Cc1ccc(OCC(=O)N2CCCC2)cc1 | -16% | -54* | -7% | -16% | ? | -11%
C[C@H]1CC[C@@H]2[C@@H](C)[C@H]3[C@H](C[C@H]4[C@@H]5CC=C6C[C@@H](O[C@@H]7O[C@H](CO)[C@H](O)[C@H](O[C@@H]8O[C@H](CO)[C@@H](O)[C@H](O)[C@H]8O)[C@H]7O[C@@H]7O[C@@H](C)[C@H](O)[C@@H](O)[C@H]7O)CC[C@]6(C)[C@H]5CC[C@]34C)N2C1 | -3% | 1 | 10% | ? | 0% | i
C/C=C1/CN2CC[C@]34C(=C(C=O)[C@H]1C[C@@H]23)Nc1ccccc14 | 17% | / | / | / | / | /
COc1ccc(OC)c(N=Cc2c(O)[nH]c(=O)[nH]c2=O)c1 | / | -56* | -9% | ? | -1% | -4%
COc1ccc(CCn2c(O)c(/C=N/NC(=O)c3ccncc3)c(=O)[nH]c2=O)cc1OC | 8% | -82* | -29% | -7% | 0% | -6%
O=C(N/N=C/c1c(O)n(Cc2ccccc2)c(=O)[nH]c1=O)c1ccncc1 | 9% | -56* | ? | -4% | 4% | -1%
CCCCCCCCCC[n+]1cccc([C@@H]2CCCN2C)c1 | 2% | / | / | / | / | /
SMILES | TDP1 block | PI5P4K alpha inh | WRN helicase inh | FEN1 inhibitor | Tb PFK inh | Tb PGK inh
COC1CC2C=C(C)C=CC=CC(=O)NC(c3ccccc3)CC=CCCC(O)CC(=O)C2=C1O (centres undefined) | / | -84* | ? | / | / | /
C/C(=N\NC(=O)c1ccccc1O)c1c(O)n(C2CCCCC2)c(=O)[nH]c1=O | 7% | -10 | -6% | -11% | -1% | 0%
Cc1c(C=C2C(=O)NC(=O)NC2=O)c(=O)n(-c2ccccc2)n1C | -6% | -18 | -10% | -3% | 3% | -8%
CCCCn1c(O)c(/C=N/NC(=O)c2ccncc2)c(=O)[nH]c1=S | 11% | ? | 32µM* | -6% | -4% | -2%
CN1CC=C2C(C#N)=C(N)C(C#N)(C#N)C(c3ccncc3)C2C1 (centres undefined) | 2% | 5 | -8% | -2% | -4% | -3%
Cc1cc(/C=C2\C(=O)NC(=O)N(c3ccc(Cl)cc3)C2=O)c(C)n1-c1sc2c(c1C#N)CCCC2 | 5% | -57* | ? | ? | 0% | -14%
CN1CCN2c3ccc(N)cc3CC3(C(=O)NC(=O)NC3=O)C2C1 (centres undefined) | 45µM* | 1 | ? | 4% | ? | -1%
CC(=O)OC1CCC23C(=O)OC45CCC(C6=CC(=O)OC6)C4(C)CCC2C5CCC3(O)C1 (centres undefined) | 9%[56.1 µM] | / | / | / | / | /
CC1CCN(C(CC(=O)c2ccccc2)C(=O)c2ccccc2)CC1 (centres undefined) | / | ? | 7.9µM* | -20% | / | -8%
C=CCN1C(=O)NC(=O)/C(=C/c2ccc(OC)c(CSc3ccccn3)c2)C1=O | 3% | -71* | ? | -13% | -1% | 0%
C=C(C)CCl | 18% | / | / | / | / | /
CC1Oc2cc3c(-c4c(O)cc(O)c5c(O)c6c(cc45)OC(C)C(C)C6=O)c(O)cc(O)c3c(O)c2C(=O)C1C (centres undefined) | 8% | -109* | 63µM* | 14µM* | 5% | -2%
O=S(=O)(Nc1c(O)ccc2ccccc12)c1ccc(F)cc1 | / | -26 | 50µM* | ? | / | 6%
O=C1CN=C(c2ccccc2)c2cc(Cl)ccc2N1Cc1ccc(Cl)cc1 | 9% | / | / | -2% | / | -6%
CCCCC/C=C\C/C=C\C/C=C\C/C=C\CCCC(=O)NCC(=O)O | 32µM*! | / | / | ? | / | /
C=CCN1C(=O)c2ccccc2Sc2ccc(C(=O)N3CCC4(CC3)OCCO4)cc21 | 3% | / | 7% | 7% | -1% | -1%
NC(=O)c1ccc(N=Cc2c(O)n(Cc3ccco3)c(=O)[nH]c2=O)cc1 | 28µM* | -79* | 50µM* | 40µM* | -20% | ?
O=C(c1ccccc1)C(CN1CCCC1)c1ccccc1 (centres undefined) | -2% | -10 | ? | -18% | -6% | 5%
CCOC(=O)C1=Nc2ccccc2/C1=C\c1c(O)n(C)c(=O)n(C)c1=O | -1% | -64* | -11% | -16% | 9% | -4%
CSc1ccccc1NC(=O)CN(C)CC(=O)c1[nH]c(C)c(C(C)=O)c1C | 2% | 0 | ? | -4% | -2% | -5%
Cc1ccsc1/C=C1\C(=O)NC(=S)N(C)C1=O | 2% | -84* | 50µM* | 79µM* | -8% | -14%
C=C1CC[C@H](O)C/C1=C/C=C1\CCC[C@]2(C)[C@H]1CC[C@H]2[C@@H](C)CCCC(C)C | 17%[21 µM] | / | / | / | / | /
CN1CC[C@@]2(c3cccc(O)c3)Cc3nc4ccccc4cc3C[C@H]2C1 | 7% | / | / | / | / | /
COC(=O)C1=C(C(=O)OC)SC2(S1)C(C(=O)OC)=C(C(=O)OC)Sc1c2ssc1=O | / | ? | 13µM* | -20% | / | -8%

Screening data from PubChem BioAssay.
